Measurements published in PubChem BioAssay (EPA / NIEHS).
Calls of active or inactive are those of the source. The calls were made as follows: active = hit-call score of the fitted dose curve at least 0.9, where 1 is the maximum; inactive = score below 0.9.

Assay: CCTE_Shafer_MEA_acute_burst_percentage_mean: CCTE's Neural Acute Assay for Percentage of Spikes in a Burst, Shafer Lab (AID 2284017);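 as to AC50: curve fitted for loss of signal so potency reflects decreased burst percentage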
Description: CCTE_Shafer_MEA_acute assay is conducted using Axion Biosystems 48 well microelectrode array (MEA) plates and Maestro recording system. Each well of the MEA plate contains a grid of 16 microelectrodes embedded in the culture surface. Electrically active cells, such as neurons, can be cultured over the electrodes, and electrical activity in these cells can be recorded extracellularly. The spontaneous firing of neurons is captured from each electrode on a microsecond timescale providing both temporally and spatially precise data. […] The CCTE_Shafer_MEA_acute assay uses primary cultures of rat cortical neurons. As these cultures mature over time, neural networks develop functional activity and form cohesive networks in which electrical activity can be highly coordinated. Baseline 40-minute recordings are made on days post-plating 13 or 15, followed by a secondary 40-minute recording after chemical exposure.CCTE_Shafer_MEA_acute_burst_percentage_mean is a component of the CCTE_Shafer_MEA_acute assay. It measures the percentage of spikes (action potential firing) in a single-electrode burst (temporally-clustered groups of spikes) as the number of spikes in bursts divided by the total number of spikes during a recording in a microelectrode array (MEA) using Axion Biosystems Maestro 768 channel amplifier with the AxIS adaptive spike detector. The average of the burst percentages across electrodes is calculated to report a well-level value. The recordings before and after chemical treatment are used to calculate a percent change in the mean burst percentage in each well.Data from the assay component CCTE_Shafer_MEA_acute_burst_percentage_mean was analyzed into 1 assay endpoint. This assay endpoint, CCTE_Shafer_MEA_acute_burst_percentage_mean, was analyzed in the negative analysis fitting direction relative to DMSO as the negative control and baseline of activity. Using a type of functional reporter, gain or loss-of-signal activity can be used to understand electrical activity.
Spontaneous activity in the cortical cultures was recorded using an Axion Biosystems Maestro 768 channel amplifier and Axion Integrated Studios (AxIS) v1.8 (or later) software. The amplifier recorded from all channels simultaneously (gain = 1200 x; sampling rate = 12.5 kHz/channel): raw signals were filtered with a Butterworth band-pass filter (300-5000 Hz), which filters out slower local field potentials leaving only fast potentials, i.e., "spikes", arising from extracellular currents associated with action potentials (Pine 2006; Wheeler and Nam 2011). On-line spike detection of filtered signals was conducted with the AxIS adaptive spike detector, using a threshold of 8x the root mean squared (rms) noise on each channel. Any electrodes with rms noise levels greater than 5 uV were grounded (e.g., no data were recorded). Once grounded, an electrode was grounded for the duration of the experiment. All recordings were conducted at 37 C. Wells were deemed usable if on the day of the exposure >/= 10 electrodes were active (defined as >/= 5 spikes/min). On DIV 13 or 15, a minimum of three wells from one cortical culture preparation were treated with each compound (0.03-40 uM). Prior to recording baseline activity, each mwMEA plate was placed in the Maestro at 37 C and allowed to sit for 20 min while firing rates stabilized. Baseline activity (40 min) was recorded before the addition of each compound. An additional 40 min of spontaneous activity was recorded in the presence of each compound. Changes in network parameters relative to baseline were assessed following compound treatment.

Row | Structure (SMILES) | outcome | AC50
1 | C#CCOC(=O)[C@@H](C)Oc1ccc(Oc2ncc(Cl)cc2F)cc1 | inactive | –
2 | O=C(O)c1ccccc1 | inactive | –
3 | N#CSCSc1nc2ccccc2s1 | – | 25.5 µM (active)
4 | CCNc1nc(N)nc(Cl)n1 | inactive | –
5 | O=C(Nc1ccc([N+](=O)[O-])cc1Cl)c1cc(Cl)ccc1O | – | 0.269 µM (active)
6 | CC(C)(C)[C@@H](O)[C@@H](Cc1ccc(Cl)cc1)n1cncn1 | inactive | –
7 | COC(=O)c1ccccc1C(=O)O | inactive | –
8 | CCCN(CCC)c1c([N+](=O)[O-])cc(C(F)(F)F)c(N)c1[N+](=O)[O-] | inactive | –
9 | O=C(c1ccccc1)C1CCCCC1 | – | 20 µM (active)
10 | OB(O)O | inactive | –
11 | Oc1ccc(C(c2ccc(O)cc2)C(Cl)(Cl)Cl)cc1 | – | 5.91 µM (active)
12 | CC(C)(c1ccc(O)cc1)c1ccc(O)cc1 | – | 28.6 µM (active)
13 | CSC(=O)c1cccc2nnsc12 | inactive | –
14 | CCCCC(CC)CN1C(=O)C2C3C=CC(C3)C2C1=O (centres undefined) | – | 36 µM (active)
15 | CC(C)CCCCCCc1ccc(O)cc1 | – | 12.6 µM (active)
16 | O=C(c1ccc(O)cc1O)c1ccc(O)cc1O | inactive | –
17 | Cc1nn(C)c(Oc2ccccc2)c1C=NOCc1ccc(C(=O)OC(C)(C)C)cc1 | – | 3.26 µM (active)
18 | C=CCOC(Cn1ccnc1)c1ccc(Cl)cc1Cl (centres undefined) | – | 2.09 µM (active)
19 | CC1(C)C(C=C(Cl)Cl)C1C(=O)OCc1cccc(Oc2ccccc2)c1 (centres undefined) | – | 20 µM (active)
